In PubChem BioAssay AID463173 (ICCB-Longwood Screening Facility, Harvard Medical School, 2010):
About 1,700 (3.3%) of roughly 52,000 compounds were called active. For the sample, actives were picked, then their nearest neighbours and some compounds at random. Unmarked numbers belong to inactive results. Rule as the data show it: active = survival mostly below about 52% (no sharp cut-off); inactive = mostly above about 56%.

test system: Wild type; test: growth inhibition of S. aureus wild type versus tarO mutant, primary screen, teichoic acid synthesis inhibitors, RN4220, OD600 (AID 463173); conditions: S. aureus RN4220 wild type/DeltatarO growth, OD600, 18 h, active compounds read low, screened at 18.75 µg/mL (by protocol)

Row | SMILES | survival
1 | COc1ccc(O)c(C2Nc3ccccc3-n3c(-c4ccccc4)c4c(=O)n(C)c(=O)n(C)c4c32)c1 (stereo not given) | -6% (active)
2 | O=C(c1ccco1)n1nc(-c2ccccc2)nc1NCc1ccc(F)cc1 | 73%
3 | Cc1cccc(-c2noc(CN(C(=O)COc3ccc(Br)cc3C)C(C)C)n2)c1 | 30%
4 | Cc1c(C(=O)Nc2ccccc2Br)oc2ccc(S(=O)(=O)N3CCOCC3)cc12 | 113%
5 | CC1CCCN(C(=O)Cn2ncc3c([nH]c4ccccc43)c2=O)C1 (stereo not given) | 81%
6 | COc1ccc(CCC(=O)NC2CC(=O)N(c3ccccc3)C2)cc1 (stereo not given) | 131%
7 | CCCN(C(=O)c1cc2c(s1)-c1ccccc1SC2)c1ccccc1F | 1% (active)
8 | Cc1ccc(F)cc1NC(=O)Cn1c(C)cc(C)c(C#N)c1=O | 131%
9 | CCOC(=O)c1noc2ncn(CC(=O)Nc3ccc(F)cc3Cl)c(=O)c12 | -6% (active)
10 | CC(C)CCNc1ncnc2c1nnn2Cc1ccccc1 | 111%
11 | COc1ccc(Nc2cc(C(=O)NCc3ccccc3)c3ccccc3n2)cc1 | 112%
12 | CSc1cccc(Nc2cc(C(=O)NCCc3ccc(Cl)cc3)c3ccccc3n2)c1 | 120%
13 | Cc1c(C(N)=O)sc2ncn(Cc3ccccc3)c(=O)c12 | 112%
14 | CCSc1nc(NC(C)=O)nn1C(C)=O | 103%
15 | Cc1ccc(-n2ncc3c(NCc4ccccc4)ncnc32)cc1C | 67%
16 | CSc1cccc(NS(=O)(=O)c2cn(C)c(C)n2)c1 | 59%
17 | CCC(C)Nc1ncnc2c1cnn2-c1ccc(F)cc1 (stereo not given) | 71%
18 | CCOc1ccc(NC(=O)c2oc3ccccc3c2NC(=O)C(C)Oc2ccccc2)cc1 (stereo not given) | 94%
19 | CCOC(=O)Cc1c(C)nc2c(-c3ccc(Cl)cc3)c(C(F)(F)F)nn2c1C | 49%
20 | C=Cc1ccc(Cn2c(C(=O)O)c(CNCc3cc(Br)ccc3OC)c3ccc(C)cc32)cc1 | 99%
21 | O=C(CSc1nccn1Cc1ccc(F)cc1)Nc1nc2ccccc2s1 | 82%
22 | CCOc1ccc(CCNC(=O)CS(=O)(=O)Cc2nc(-c3cccc(Cl)c3)oc2C)cc1 | 82%
23 | CN(C)c1ccc(CNC(=O)CCCN2C(=O)CCn3nc(-c4cn(C)c5ccccc45)cc32)cc1 | -1% (active)

Row | SMILES | survival
24 | COc1cccc(-n2c(SCC(=O)Nc3cc(C)ccc3C)nc3c(oc4ccccc43)c2=O)c1 | 96%
25 | COc1ccc(N2CC(NC(=O)c3cc4ccccc4o3)CC2=O)cc1OC (stereo not given) | 70%
26 | Cc1cc(C)n(-c2nnc(Nc3ccc(C(C)C)cc3)c3ccccc23)n1 | 74%
27 | O=S(=O)(Nc1ccccc1C(F)(F)F)c1ccc(N2CCCCS2(=O)=O)cc1 | 136%
28 | CCOc1ccc(C(=O)/C=C/c2cn(CC(O)CN3CCc4ccccc43)c3ccccc23)cc1 (stereo not given) | 69%
29 | CCCOC(=O)c1ccc(Nc2c(C(=O)OCC)cnc3c(C)cc(Cl)cc23)cc1 | 4% (active)
30 | CC(C)(C)c1ccc(C(=O)NCC(c2ccco2)S(=O)(=O)c2ccccc2)cc1 (stereo not given) | 70%
31 | COc1ccc(-c2noc(COc3ccc(Br)cc3C)n2)cc1OC | 11% (active)
32 | COc1ccc(C(CC(=O)Nc2cc(Cl)c(OC)cc2OC)N2Cc3ccccc3C2=O)cc1 (stereo not given) | -3% (active)
33 | Cc1ccc(CN(C(=O)COc2cc(C)c(Cl)c(C)c2)c2ccccn2)o1 | 78%
34 | COc1ccc(S(=O)(=O)c2cnc3cc(OC)c(OC)cc3c2N2CCCC(C)C2)cc1 (stereo not given) | 84%
35 | CCc1ccccc1NC(=O)CN1C(=O)COc2ccc(S(=O)(=O)Nc3ccccc3)cc21 | 64%
36 | CCC(=O)N(CCC(c1ccccc1)c1ccc2c(c1)OCO2)Cc1ccc(OC(C)C)cc1 (stereo not given) | 1% (active)
37 | CCc1nn2c(=O)cc(COC(=O)c3cccc(NC(=O)COc4ccccc4F)c3)nc2s1 | 124%
38 | Cc1nc2c(-c3ccc(F)cc3)c(C)nn2c(C)c1CCC(=O)N1CCN(c2ccccc2)CC1 | 75%
39 | CCn1c(SCC(=O)OC2CCCCC2)nnc1-c1ccc(OC)cc1 | 113%
40 | Cc1cc(C)c(NC(=O)CN2c3ccccc3S(=O)(=O)c3ccccc32)c(C)c1 | 124%
41 | CCOC(=O)c1cc(S(=O)(=O)Nc2ccc(OC)c(Cl)c2)[nH]n1 | -6% (active)
42 | Cc1ccc2oc(-c3cc(N=C/C=C/c4ccc5c(c4)OCO5)ccc3O)nc2c1 | 113%
43 | COc1ccc2c(Sc3ccccc3)c(C(=O)NCc3cccc(OC)c3OC)[nH]c2c1 | 89%
44 | Cc1ccc(CNC(=O)CSCc2ccc(F)cc2)cc1 | 101%
45 | CCC(=O)N1CCc2cc(S(=O)(=O)NC(CC(C)C)C(=O)NCCc3ccccc3)ccc21 (stereo not given) | 127%
46 | COC(=O)C1CCN(S(=O)(=O)c2ccc(OC)cc2)CC1 | 102%

Row | SMILES | survival
47 | CCn1c(C(=O)NCc2cc(Br)ccc2OC)cc2oc3ccccc3c21 | 78%
48 | COc1ccc(/C=C(/C#N)c2nc(-c3ccc(-c4ccccc4)cc3)cs2)cc1 | 66%
49 | COc1ccc(NC(=O)c2oc3ccccc3c2NC(=O)Cc2coc3ccc(C)cc23)cc1 | 85%
50 | Cc1ccn2cc(CNC(=O)c3cccc(C(F)(F)F)c3)nc2c1 | 86%
51 | COc1ccc(OC)c(S(=O)(=O)Nc2cc3c(C(C)=O)c(C)oc3c3ccccc23)c1 | 69%
52 | CCOC(=O)/C(C#N)=C(\O)c1ccccc1 | 104%
53 | CCS(=O)(=O)c1ccccc1C(=O)Nc1ccc(-c2nc3ccccc3s2)cc1 | 77%
54 | COc1ccc2c(c1)CC(NC(=O)Nc1ccc(NC(C)=O)cc1)CO2 (stereo not given) | 121%
55 | CCCCN(Cc1ccco1)C(=O)c1cc2c(s1)-c1c(C)cccc1OC2 | 13% (active)
56 | Cc1ccc(NCc2cc3cc4c(cc3n(CC(=O)Nc3ccc(C)cc3)c2=O)OCCO4)cc1 | 0% (active)
57 | CCC(Sc1ncnc2sc3c(c12)CCCC3)C(=O)OC(C)C (stereo not given) | -2% (active)
58 | O=C(C1CCCCC1)N(Cc1cccnc1)c1nc2ccc(Cl)cc2s1 | 72%
59 | Cc1ccc(OC(=O)c2cc(-c3ccccc3)nc3ccc(C)cc23)cc1 | 61%
60 | Cn1c(=O)c(=O)n(C)c2cc(N3CCOCC3)c(NS(=O)(=O)c3ccc(Cl)cc3)cc21 | -3% (active)
61 | CC(C)N(C(=O)Cn1cc(S(=O)(=O)Cc2ccc(Br)cc2)c2ccccc21)C(C)C | 80%
62 | CCCSc1nc2sc3c(c2c(=O)n1-c1ccccc1)CCC(C)C3 (stereo not given) | 1% (active)
63 | O=C(CSc1nnc(-c2ccccc2F)o1)Nc1cccc(C(F)(F)F)c1 | 60%
64 | Cc1ccc(NC(=O)CN2CCCN(Cc3cc(C)ccc3C)S2(=O)=O)c(Cl)c1 | 55%
65 | CCOC(=O)c1sc(NC(=O)c2cc3nc(-c4ccccc4)cc(C(F)(F)F)n3n2)c(C(=O)OCC)c1C | 63%
66 | O=C(NCC(c1ccco1)S(=O)(=O)c1cccs1)c1ccc(F)c(F)c1 (stereo not given) | 78%
67 | O=C(O)c1cc(-c2ccccc2)nn1Cc1ccccc1 | 68%
68 | Cc1ccc2occ(-c3cc(-c4ccc(F)cc4)nc4c3COc3ccc(F)cc3-4)c(=O)c2c1 | 76%
69 | CCOc1ccc(C2C(=O)N(C3CCCCCC3)CC(=O)N2Cc2ccccc2)cc1OC (stereo not given) | 75%

Row | SMILES | survival
70 | Cc1sc(-n2cccc2)c(C(C)NC(=O)Nc2cccc(C(F)(F)F)c2)c1C (stereo not given) | 6% (active)
71 | Cc1ccc(-n2c(-c3ccc(Br)cc3)nc3c(cnn3-c3ccccc3)c2=O)cc1 | 66%
72 | CC(C)(C)c1ccc(C(=O)NC2(C(F)(F)F)NC(=O)N(CCc3ccccc3)C2=O)cc1 (stereo not given) | 43%
73 | Cc1cc(-c2ccc(S(=O)(=O)N3CCN(c4ccc(Cl)cc4)CC3)s2)on1 | 136%
74 | Cc1ccc(-c2nc3ccccc3[nH]2)cc1NC(=O)COc1ccc(Cl)cc1Cl | 45%
75 | CCCCNC(=O)c1cnc2c(-c3ccc(OCC)c(OCC)c3)c(C)nn2c1-c1ccccc1 | 80%
76 | CCCCCn1c(CNC(=O)c2ccc(F)cc2)nc2ccccc21 | 90%
77 | Cc1nn(C)c(C)c1NC(=O)CSc1nccc(-c2ccc(Cl)cc2)n1 | 100%
78 | Cc1cccc(CNC(=O)Cn2ccc3cc(S(=O)(=O)N4CCCC4)ccc32)c1 | 69%
79 | Cc1ccc(-n2ncc(C(=O)N3CCN(c4cccc(C)c4C)CC3)c2C2CCNCC2)c(C)c1 | 84%
80 | COc1cccc(C(=O)N2CC(C)OC(C)C2)c1 (stereo not given) | 107%
81 | Cc1ccc(C)c(N2CCN(C(c3ccccc3)c3nnc(-c4ccccc4)o3)CC2)c1 (stereo not given) | 1% (active)
82 | CCOC(=O)N1CCN(Cc2nc3cc(NC(=O)c4ccc(OC)cc4)ccc3n2C(C)C)CC1 | 89%
83 | Cc1ccc2nc(-c3ccccn3)c(Nc3ccc(F)cc3)n2c1 | 16% (active)
84 | COc1ccc(CNC(=O)Cn2ncc3c(=O)oc4ccc(C)cc4c32)c(OC)c1 | 113%
85 | Cc1ccc(Cn2nnc3sc4c(c3c2=O)CCC(C)C4)cc1 (stereo not given) | 60%
86 | COc1ccc(CCC(=O)NCc2ccc3c(c2)CCN3C(=O)c2cccc(C)c2)cc1 | 67%
87 | CCCn1c(-c2cccc(Br)c2)nc2ccccc21 | 3% (active)
88 | CCCCCOC(=O)CSc1ncnc2c1sc1nc(N3CCOCC3)c3c(c12)CCCC3 | 61%
89 | Cc1ccc(NC(=O)Nc2nnc(N(C)Cc3ccccc3)s2)cc1 | 101%
90 | Cc1cc(C)cc(NC(=O)CSc2nccn2-c2ccccc2)c1 | 135%
